Experimental data from PubChem BioAssay (NCI).
Compounds without any hit were thinned out: in the full panel of roughly 83,000, 20% have a hit.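 Values shown are percent growth following 48 h exposure of cells in 96-well plates to a single concentration of compound; below 10 was considered active.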 Unmarked numbers belong to inactive results. Active and inactive are the calls of the source.

Each compound was assayed on MDA-MB-468 breast (assay: NCI-60 one-dose screen, 48 h (100 = growth as untreated, 0 = no growth, -100 = all killed)). Settings: 10 µM unless noted.

SMILES	growth
CNc1ccc(NC)c2c1C(=O)c1ccccc1C2=O	-7.38% (active)
COc1ccc(-c2cc(/C=C3\C(=O)Nc4ccc(OC)cc43)[nH]n2)cc1	19%
N#Cc1c(-c2ccc(Cl)cc2)csc1NC(=O)Nc1ccc(Cl)c(C(F)(F)F)c1	-9.61% (active)
OC(CNc1ccnc2cc(Cl)ccc12)CNc1ccnc2cc(Cl)ccc12	-67.9% (active)
COc1ccncc1C#Cc1cncc(C(=O)Nc2ccc(CN3CCN(C)CC3)c(C(F)(F)F)c2)c1	73.1%
CN(C)c1ccc(C#Cc2c(F)cccc2Cl)cc1	8.33% (active)
C=CCOC(=O)C(=O)OCC=C	104%
O=C1/C(=C/c2ccc(C(F)(F)F)cc2)COc2ccc(O)c(O)c21	-36.8% (active)
CCOC(=O)n1cc(-c2nonc2-c2cn(C)c3ncccc23)c2cc(F)ccc21	-7.17% (active)
c1csc(-c2cnc3nonc3n2)c1	67.5%
C#C[C@]1(O)CC[C@H]2[C@@H]3CC=C4c5sc(N=C(N)N)nc5CC[C@]4(C)[C@H]3CC[C@@]21C	-31.7% (active)
COc1cc(Br)c(-c2nc(-c3ccccc3)c(-c3ccccc3)n2Cc2ccccc2)cc1OC	54%
COP(=O)(OC)c1nnn(-c2cccc([N+](=O)[O-])c2)c1C	120%
NC(=O)CC1C=CCC1 (centres undefined)	111%
O=C1CCCN1C(O)CCN(Cc1ccccc1)Cc1ccc(Cl)cc1 (centres undefined)	113%
O=C(CSc1nnc(-c2ccc(Cl)c(Cl)c2)n1-c1ccccc1)Nc1ccc(C(=O)/C=C/c2ccc(Cl)cc2)cc1	98.4%
Cc1cc(N2CCN(C)CC2)nc(NC2CCCC(Nc3ccnc4cc(Cl)ccc34)C2)n1 (centres undefined)	-52.1% (active)
O=C(Nc1ccc(Cl)c(Cl)c1)Nc1ccccc1O	0.995% (active)
C#CC[C@@H]1C[C@]2(C)[C@H]3CC[C@@H]4[C@H]5C(C(=C)C)CC[C@]5(C(=O)NCCCCCCCCN)CC[C@@]4(C)[C@]3(C)CC[C@H]2C(C)(C)[C@H]1OC(C)=O (some centres undefined)	105%
COc1ccc(N2CCN(C3=C(Cl)C(=O)C(C)=C(C)C3=O)CC2)cc1	74.1%
C=C(C)[C@H]1CC/C(C)=C/CC[C@]2(C)O[C@H]2CC/C(C=O)=C\C1O (some centres undefined)	126%
COc1ccc(OC)c(-c2nc(SCC(=O)c3ccc(Br)cc3)nc(Nc3ccc(S(N)(=O)=O)cc3)c2C#N)c1	43.9%
CC(C)(C)c1ccc(C(=O)Nc2sc3c(c2C(N)=O)CCC(=O)C3)cc1	-54.7% (active)
CC(=O)c1c(C)[nH]c(-c2nc3ccc(N4CCN(C)CC4)cc3[nH]2)c1-c1ccccc1	24.1%
CCCCCCCC/C=C\CCCCCCCCOc1ccccc1CC(=O)NCC[N+](C)(C)C	68.9%
O=C(CCl)Nc1ccc(Cc2ccc(NC(=O)CCl)cc2)cc1	-36.8% (active)
COc1ccc2nc(Cl)c(/C=C/C(=O)c3ccc(NC(=O)CSc4nnc(-c5ccc(Cl)c(Cl)c5)n4-c4ccccc4)cc3)cc2c1	98.2%
COc1cc(C2C=C(c3ccc(Cl)cc3)N=C3SC(C)=CN32)cc(OC)c1OC (centres undefined)	80.2%
COC1C(O)CC(OC2CC(OC3CC(O[C@@H]4C(=O)c5c(cc6cc(OC7CC(OC8CC(O)C(O)C(C)O8)C(O)C(C)O7)c(C)c(O)c6c5O)CC4[C@H](OC)[C@@H](O)C(C)=O)OC(C)C3O)OC(C)C2O)OC1C (some centres undefined)	-40.1% (active)
